Reference: PubChem BioAssay (NCI)
Values joined by “and” are separate entries in the source; they are usually repeats but may differ in a detail not shown here. Identical values can stand only once. About 83,000 compounds went through this panel and 20% of them were active in at least one assay; those are over-represented in the sample as a whole.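 In brief: 96-well plates, 48 h treatment, single concentration, percent growth endpoint.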 Active and inactive are the calls of the source. The calls were made as follows: active = growth percent below 10; inactive = the rest.

Test system: HL-60(TB) leukemia
Assay: NCI-60 one-dose screen, 48 h (100 = growth as untreated, 0 = no growth, -100 = all killed)
Settings: 10 µM unless noted

| SMILES | growth |
| --- | --- |
| COc1ccccc1/C=N\N=C(N/N=C/c1ccccc1OC)N/N=C/c1ccccc1OC | 31.3% (inactive) and 41.7% (inactive) |
| COc1ccc(-c2cn(-c3cc(OC)c(OC)c(OC)c3)c(=O)n2C(C)=O)cc1 | 32.2% (inactive) |
| O=C1OCC2=C1C(c1cccc(Cl)c1)c1cc3c(cc1N2CCO)OCCO3 (stereo not given) | -20% (active) |
| COc1cc(C2CC(C3C(=O)N(C)C(=O)N(C)C3=O)=NN2c2cc(Cl)cc(Cl)c2)cc(OC)c1OC (stereo not given) | 98.6% (inactive) |
| COc1ccc(/C=C2\Oc3cc(OCCN4CCC(Cc5ccccc5)CC4)ccc3C2=O)cc1OC | 99.7% (inactive) |
| COc1ccc(-c2ccc(-c3ccc(C(=N)N)s3)s2)cc1 | -61.1% (active) |
| CO[C@H](C(=O)[C@@H](O)[C@@H](C)O)[C@@H]1Cc2cc3cc(OC4CC(OC5CC(O)C(O)C(C)O5)C(O)C(C)O4)c(C)c(O)c3c(O)c2C(=O)[C@H]1OC1CC(OC2CC(OC3CC(C)(O)C(O)C(C)O3)C(O)C(C)O2)C(O)C(C)O1 (stereo not given in full) | 3.88% (active) |
| O=C(Nc1ccncc1)C(=O)c1cn(S(=O)(=O)c2ccc(Br)cc2)c2ccccc12 | 15.3% (inactive) |
| Fc1ccc(-c2nnc(-c3c(-c4ccc(F)cc4)nc4ncccn34)o2)cc1 | 87.8% (inactive) |
| CNC(=O)c1ccc(C)c(-n2c(C)cc(OCc3ccc(F)cc3F)c(Br)c2=O)c1 | 61.1% (inactive) and 91% (inactive) |
| NS(=O)(=O)c1ccc(N2Cc3cc(Cl)ccc3OC3=C2C(=O)N(CC2CCCCC2)C3=O)cc1 | -35.9% (active) |
| CCCC(O)Cn1ncc(C(=O)OCC)c1NC(=O)NCc1ccccc1F (stereo not given) | 81.6% (inactive) |
| Cc1cc(N=Nc2ccc(C)c(N=Nc3cc(C)c(N)cc3N)c2)c(N)cc1N | 99.9% (inactive) and 82.5% (inactive) |
| Cc1nc2cc(NC(=O)CN3CCN(CCN4C(=O)c5cccc6cccc(c56)C4=O)CC3)ccc2s1 | 63.9% (inactive) |
| COC(=O)c1cc(=O)nc(N/N=C/c2ccco2)s1 | 116% (inactive) |
| CNCCCNCCCCNCCCN1C(=O)c2ccc3c4c(ccc(c24)C1=O)C(=O)N(CCCNCc1ccccc1OC)C3=O | 23% (inactive) |
| COc1cc(NC(=O)COc2ccccc2)c(C(N)=O)cc1OC | -11.7% (active) |
| COc1cc(NCCCCCN)c2ncccc2c1 | 83.2% (inactive) |
| CCc1onc(-c2ccc(OC)cc2)c1-c1ccccc1OCCN(CC)CC | 82.6% (inactive) |
| NC(N)=NCCCCCNc1noc(Cc2c[nH]c3cc(Br)ccc23)n1 | 44.9% (inactive) |

| SMILES | growth |
| --- | --- |
| CCCCCCCC[C@@H]1N[C@@H](C(=O)OC)Cc2c1[nH]c1ccccc21 | 99% (inactive) |
| CC(NNC(=S)N1CCCCCC1)c1ccc2ccccc2n1 (stereo not given) | 28.8% (inactive) |
| O=[N+]([O-])c1ccc(NC2CCCCC2)nc1 | 110% (inactive) |
| Cn1c2ccccc2c2nn(C(=O)c3ccccc3)c(=O)nc21 | 110% (inactive) |
| CCCCn1cnc2c(=O)[nH]cnc21 | 108% (inactive) |
| Cc1cc(C(=O)O)c(C)cc1C(=O)O | 113% (inactive) |
| COc1ccc(/C=C\c2cc(OC)c(OC)c(OC)c2)c(NS(=O)(=O)c2ccc(C(C)(C)C)cc2)c1O | 6.05% (active) |
| CCOC(=O)c1cc(-c2cccnc2)nc2c(Cl)cc(Cl)cc12 | 108% (inactive) |
| c1csc([C@@H]2C[C@@H]3Cc4ccc5ccccc5c4N2O3)c1 | 104% (inactive) |
| N=C(N)c1ccc(-c2ccc(-c3ccco3)o2)cc1 | 16.6% (inactive) |
| COc1cccc(-c2nc3sccn3c2-c2ccnc(NCCCNS(=O)(=O)c3ccccc3)n2)c1 | 39.9% (inactive) |
| COP(=O)(OC)C(C)(C)CC(=O)CC(C#N)(C#N)C(C#N)C#N | 103% (inactive) |
| N#CSCC(=O)c1ccc(Cl)cc1 | 73.4% (inactive) |
| O=c1oc2ccccc2cc1C1=NN=C(SCc2ccccc2)SC1 | 102% (inactive) |
| Cc1sc2nc3[nH]/c(=C\c4ccc(Cl)cc4)c(=O)n3c(=O)c2c1C | 92.8% (inactive) |
| CC(=O)OCc1nc(C#N)c(N(C)C)o1 | 97.5% (inactive) |
| CC(O)Cn1cnc2c1c(=O)n(C)c(=O)n2C (stereo not given) | 97.1% (inactive) |
| O=C(Nc1nc2ccccc2[nH]1)C(=O)Nc1nc2ccccc2[nH]1 | 99.7% (inactive) |
| CCOC(=O)N(O)c1ccc(/C=C/c2ccccc2)cc1 | 61.1% (inactive) and 43.9% (inactive) |
| COCCc1ccc(OCC(O)CNC(C)C)cc1 (stereo not given) | 94.2% (inactive) |
